According to PubChem BioAssay AID492952 (Southern Research Specialized Biocontainment Screening …, 2010):
Screen size: about 2,300 compounds; about 1,500 (65%) were called active. The set was probably picked from earlier hits. The list shows a part of the results. Entries with a potency or affinity are not part of this list. Unmarked numbers belong to inactive results. No rule for the calls is given here.

assay: replicating M. tuberculosis growth inhibition, dose response, non-replicating M. tuberculosis project, H37Rv (AID 492952); details: series mostly up to 50 µM; inhibition: at the top concentration;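 also: Mycobacterium tuberculosis grown in culture; growth inhibition read after a week of incubation; 0% = bacteria alone untreated and 100% = bacteria with high antibiotic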

SMILES	inhibition [%]
O=C1CCC(=O)N1CNc1ccc(Oc2ccccc2)cc1	-6.19
CCOC(=O)CCSc1n[nH]c(=S)s1	0.83
CC(=O)N1CCN(C(=O)CC2OC(=O)c3ccccc32)CC1 (stereo not given)	-6.89
CCn1ccc(C(=O)Nc2cccc(Cl)c2)n1	-3.96
COc1ccc(CC(=O)OCC(=O)Nc2ccc(Br)cc2)cc1	-4.73
O=C(COc1ccc(Br)cc1)N/N=C1/SCC(=O)N1Cc1ccco1	0.21
O=C(O)c1ccc(NCc2ccc(Br)cc2)cc1	1.94
O=C(COc1ccccc1)Nc1ccc(Cl)cn1	4
COc1ccccc1C(=O)OCC(=O)Nc1ccc(Cl)cn1	6.92
O=C(COC(=O)CC1CCCC1)Nc1ccc(Cl)cn1	0.61
Cc1ccc(OCC(=O)Nc2ccc([N+](=O)[O-])cc2)cc1	4.13
O=C(CCC1CCCC1)Nc1ccc(Br)cn1	-6.11
O=C(OCC#CCSc1nnc(-c2ccncc2)o1)c1cccs1	8.48
O=C(NCc1cccs1)c1ccc([N+](=O)[O-])cc1	17.9
OC(C#CCN1CCOCC1)c1cccs1 (stereo not given)	17.4
Nc1ccc(C(=O)N/N=C\C=C\c2ccc([N+](=O)[O-])cc2)cc1	-1.89
CCOC(=O)c1csc(NC(=O)COc2ccc(Cl)cc2Cl)n1	2.42
O=C(N/N=C/c1cc(Br)ccc1O)c1ccccc1Cl	-1.46
COC(=O)COc1ccc(S(=O)(=O)NCc2ccc3c(c2)OCO3)cc1	14
O=C(NCc1ccc(Cl)cc1)c1n[nH]c([N+](=O)[O-])c1Cl	-6.89
Cc1cc(Cl)ccc1N(CC(=O)NCc1ccccc1)S(C)(=O)=O	2.63
O=C1NC(Cc2c[nH]c3ccccc23)C(=O)N1CCOc1ccccc1 (stereo not given)	-4.22
Fc1ccc(-c2nnc(CSc3nnc(-c4cccs4)o3)o2)cc1	8.56
c1ccc(-c2nnc(SCc3cn4ccsc4n3)o2)cc1	0.98

SMILES	inhibition [%]
CCn1cc(C(=O)NC(C)C23CC4CC(CC(C4)C2)C3)cn1 (stereo not given)	-7.28
CN(C)CCC(=O)N1c2ccccc2Sc2ccc(Cl)cc21	2.62
CCOC(=O)Nc1ccc2c(c1)N(C(=O)CCCl)c1ccccc1[S@]2=O	13.7
Cc1ccc(C)c(NC(=O)COC(=O)c2cc3ccccc3oc2=O)c1	6.08
CCOc1ccccc1OC(=O)c1cc2ccccc2oc1=O	27.5
O=Cc1coc2ccc3ccccc3c2c1=O	0.34
CC1(c2nnc(Cc3ccccc3)o2)CC(c2ccccc2[N+](=O)[O-])=NO1 (stereo not given)	3.65
C/C(=N\O)c1cc(Cl)ccc1O	0.24
CC(C)=CCN1CCN(Cc2cn(C(C)C)c3ccccc23)CC1CCO (stereo not given)	5.98
CCOc1ccc(-c2ccc(C=O)o2)c([N+](=O)[O-])c1	-3.32
O=[N+]([O-])c1ccc(N2CCCCCC2)c2nonc12	10.1
CC(C)N1CCc2c(sc(NC(=O)CCS(=O)(=O)c3ccccc3)c2C#N)C1	-6.18
CSC1=NSC2=NC(=O)/C(=C\c3cccs3)C(=N)N12	0.71
N=C1/C(=C\c2coc3ccccc3c2=O)C(=O)N=C2SC=CN12	3.33
c1cncc(-c2noc(CC3CCCCC3)n2)c1	-0.36
COc1ccc(C(=O)CC(=O)C(=O)NCCc2cccc(C)c2)cc1	8.12
O=C(CCSc1ccc(Cl)cc1)Nc1cccnc1	0.63
CC[n+]1c(/C=C(\C)Nc2ccccc2)sc2ccccc21	10.4
Cc1nnc(C)n1/N=C/c1cc(Br)cc(Br)c1O	-2.48
COc1cc(C2C3=C(CC(C)(C)CC3=O)OC(N)=C2[N+](=O)[O-])ccc1O (stereo not given)	3.24
CCOC(=O)CC(NS(=O)(=O)Cc1ccccc1)c1ccc(C)cc1 (stereo not given)	1.94
COc1ccc(NC(=O)c2nc3ccccc3s2)cc1	-0.19
COc1cccc(NC(=O)c2ccc(C(=O)c3ccccc3)o2)c1	-2.29
CCOc1ccc(NC(=O)c2nnn(CC(=O)Nc3ccccc3OC)c2N)cc1	2.2

SMILES	inhibition [%]
COC(=O)COc1ccc(S(=O)(=O)N2CCN(c3ccccc3F)CC2)cc1	4.73
O=S(=O)(c1ccc(OCC2CO2)cc1)c1ccc(OCC2CO2)cc1 (stereo not given)	-2.76
Cc1ccc(CC(=O)N2CCN(c3ccc([N+](=O)[O-])cc3)CC2)cc1	-1.43
O=C(NNC(=O)c1cccs1)c1ccc(Br)o1	-8.17
O=C(c1cccs1)N1CCN(c2ccc(Cl)cc2)CC1	1.37
O=C(Nc1ccc(N2CCN(C(=O)c3ccco3)CC2)c(Cl)c1)c1cccs1	0.19
Cc1nc2ccc(OC(=O)c3ccccc3)cc2s1	29.8
Cc1ccc(-c2nnc(-c3ccccc3)o2)cc1	3.49
O=C(COC(=O)CCC(=O)c1ccc(F)cc1)Nc1ccc(F)cc1F	-1.72
O=C(NNC(=O)c1ncc(Cl)c(Cl)c1Cl)c1ccc(F)cc1	5.84
O=C1c2ccccc2CC1Sc1nnc(-c2ccncc2)o1 (stereo not given)	11.4
C/C(=N\NC(=O)c1cccc(Cl)c1)C1C(=O)c2ccccc2C1=O	0.13
O=C(Nc1ccc(Cl)cc1Cl)c1cccc(N2C(=O)C=CC2=O)c1	14.2
CCOc1ccccc1NC(=O)COn1nnc2ccc(Cl)cc21	-4.11
O=S(=O)(CCN1CCN(c2ccccn2)CC1)c1ccc(Cl)cc1Cl	2.07
CC(=O)c1ccc(-c2nnc(CCC(=O)N(C)Cc3cccc4cnccc34)o2)s1	-1.47
O=C(COc1cccc2ccccc12)Nc1ccc(Cl)cc1C(=O)O	5.34
CCOC(=O)c1csc(COc2ccccc2Cl)n1	-1.18
O=C(Nc1nccs1)c1ccc(COc2ccc(Cl)cc2)o1	-1.74
N=c1oc2ccc(Cl)cc2cc1C(=O)NC1CCCCCC1	2.7
CCOc1cccc2cc(C(=O)NC(C)c3ccccc3)c(=N)oc12 (stereo not given)	3.19
CCNC(=O)NC(=O)C(C)OC(=O)CCCSc1nc2ccccc2s1 (stereo not given)	3.89
CCOC(=O)NC(=O)COC(=O)CCCSc1nc2ccccc2s1	6.54
CCOC(=O)C(=O)Cc1nc2ccccc2s1	2.3

SMILES	inhibition [%]
CC(C)CNc1nc(=S)nc(N(C)C)[nH]1	1.1
COc1ccc(S(=O)(=O)NCc2ccc3c(c2)cc(C)n3C)cc1	7.34
CCOC(=O)c1c(-c2ccccc2)csc1NC(=O)CCN1CCOCC1	2.4
CC(NC(=O)OCc1ccccc1)c1ccccc1 (stereo not given)	-0.48
COc1ccc2cc(C(=O)NCc3ccccc3CN3CCCC3)ccc2c1	29.6
CCCCn1nnc(NC(=O)COc2ccc(Cl)c(C)c2)n1	12.5
O=c1c2c([N+](=O)[O-])cc([N+](=O)[O-])cc2nc2ccccn12	17.1
COc1cc(Cl)cc(/C=N/NC(N)=O)c1O	2.23
CCSc1nc(O)c(C2OC(=O)c3c2ccc(OC)c3OC)c(=O)n1-c1ccccc1 (stereo not given)	-2.58
NCCNc1ccc([N+](=O)[O-])c2cccnc12	6.01
C/C(=N/NC(=O)c1ccco1)c1ccc(Br)s1	-2.18
C/C(=N\NC(=O)c1ccco1)c1cc(Cl)sc1Cl	2.82
Cc1cccnc1NC(=O)COc1ccc2oc3c(c2c1)CCCC3	2.59
CCOC(=O)N1CCN(c2cc(C)c([N+](=O)[O-])cc2F)CC1	0.99
Cc1ccc(NC(=O)c2noc(C(C)C)c2[N+](=O)[O-])cc1	5.61
O=c1ccn(-c2ccccc2)[nH]1	4.15
Cc1ccnc(-n2sc3ccccc3c2=O)n1	-1.3
COc1ccc(OCc2n[nH]c(=S)o2)cc1	-6.5
O=c1oc(-c2ccccc2[N+](=O)[O-])nc2ccccc12	5.42
C=CC(=O)Oc1ccc(N2Cc3ccccc3C2=O)cc1	-13.4
CN1CCN(Cc2cc(C(C)(C)C)c(O)c(C(C)(C)C)c2)CC1	0.19
CCCn1c(O)c(N=NC(=O)c2ccco2)c2ccccc21	-4.81
CCCN1C(=O)SC(CC(=O)Nc2ccccc2)C1=O (stereo not given)	-14.1
CCCCn1c(N)c(-c2nc3ccccc3o2)c2c([N+](=O)[O-])nn(CC)c(=O)c21	-4.02

SMILES	inhibition [%]
C/C(=N\NC(=O)c1ccccc1)c1nc2ccccc2n1C	5.23
Cc1cccc(CSc2nnc(-c3ccco3)o2)c1	9.12
Cc1cc(C)c(OCC(=O)Nc2nnc(-c3ccco3)o2)c(C)c1	28.4
CC1=CN2C(=N)/C(=C/c3ccc([N+](=O)[O-])o3)C(=O)N=C2S1	3.33
CN(/N=C/c1ccc([N+](=O)[O-])o1)c1ccccc1	6.49
Cc1cc(C)n(-c2ccc(C(=O)OCC(=O)Nc3cc(Cl)ccc3[N+](=O)[O-])cc2)n1	0.57
COC(=O)C1=C(C)N(CC2CC2)C(=NCc2cccc(Cl)c2)N[C@H]1c1ccccc1	16.6
CCCC(C)C(=O)Nc1ccc(Cl)cn1 (stereo not given)	1.28
CC(C(=O)OCC(=O)c1ccccc1)N1C(=O)C2C3CCC(C3)C2C1=O (stereo not given)	-2.54
CC(Cc1ccccc1Sc1ccccc1)N(C)C (stereo not given)	5.59
CN1CCN(/N=C/c2ccc(-c3ccc([N+](=O)[O-])cc3Cl)o2)CC1	1.44
Cc1ccc(-c2ccc(/C=N/NC(=O)CN3CCCC3)o2)cc1Cl	8.7
COc1ccc(Cl)cc1N=Cc1c(O)c2ccccc2oc1=O	2.85
COc1ccccc1-n1c(=O)oc2ccc(Cl)cc2c1=O	0.52
O=C(N/N=C\c1ccccc1OCc1ccccc1)c1ccco1	2.01
O=C(N[C@@H]1C[C@H]2CC[C@@H]1C2)c1ccco1	-3.89
Cc1ccc(C(=O)NCCOc2cccc(C)c2)cc1	10.5
O=C(NCc1ccccc1CN1CCCC1)c1cc2ccccc2o1	-1.3
CCCCNC(=O)N1CCc2ccccc2C1	2.06
CCN1CCN(C(=O)CN(Cc2ccccc2)S(C)(=O)=O)CC1	3.47
O=C1CC(N2CCN(Cc3ccccc3)CC2)C(=O)N1CCc1ccccc1 (stereo not given)	-2.14
O=C(CCS(=O)(=O)Cc1ccccc1)Nc1ncc([N+](=O)[O-])s1	6.12
O=C(N/N=C/c1c(O)ccc2ccccc12)c1ccc(Br)o1	-8.28
CCCCN(C)C(=O)c1cc2cc3ccc(OC)cc3nc2s1	13.3
